Source: PubChem BioAssay (NCATS)
Records with an inconclusive call do not appear. Activity calls are given as the source filed them. Calls follow the shape of the dose curve; as a rule, active = well fitted curve in the direction sought with a large enough effect; inconclusive = small, poorly fitted or top-dose-only effect, or another doubt; inactive = no such curve, though single readings can be large; an effect the other way counts as inactive or inconclusive. Where a SMILES comes first, the peptide text is derived from it.

Experiments:
[1] = biological target: Glutathione peroxidase 1 (Homo sapiens) (UniProt P07203); experiment: Primary qHTS Assay for Inhibitors of Recombinant Selenoprotein Glutathione Peroxidase 1 (GPX1) (AID 1845191); also: nearly all actives have a fitted effect of over 65% in size; as to activity, negative = inhibition: % is scaled to controls: 0 for no effect and ±100 for the full control effect
Glutathione peroxidase 1 (Homo sapiens), sequence (P07203 whole entry, looked up): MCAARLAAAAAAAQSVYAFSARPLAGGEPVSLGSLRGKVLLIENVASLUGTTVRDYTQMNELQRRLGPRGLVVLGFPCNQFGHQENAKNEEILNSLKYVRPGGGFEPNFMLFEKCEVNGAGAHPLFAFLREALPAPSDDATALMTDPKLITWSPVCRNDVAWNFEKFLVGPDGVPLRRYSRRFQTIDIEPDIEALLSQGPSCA
Outline: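 GPX1 10 nM, GR 100 nM, GSH 1 mM, NADPH 0.5 mM, CHP 0.5 mM (final). 30-min cpd preincubation, RT. Ex340/Em450 read t=0, t=15 min.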

[2] = biological target: Phospholipid hydroperoxide glutathione peroxidase GPX4 (Homo sapiens) (UniProt P36969); experiment: Primary qHTS Assay for Inhibitors of Recombinant Selenoprotein Glutathione Peroxidase 4 (GPX4) (AID 1845192); also: nearly all actives have a fitted effect of over 65% in size; also: potency is read from the fitted curve at half-maximal effect; as to activity change, negative = inhibition: series mostly up to about 50 µM; % is scaled to controls: 0 for no effect and ±100 for the full control effect
Phospholipid hydroperoxide glutathione peroxidase GPX4 (Homo sapiens), sequence (P36969 whole entry, looked up): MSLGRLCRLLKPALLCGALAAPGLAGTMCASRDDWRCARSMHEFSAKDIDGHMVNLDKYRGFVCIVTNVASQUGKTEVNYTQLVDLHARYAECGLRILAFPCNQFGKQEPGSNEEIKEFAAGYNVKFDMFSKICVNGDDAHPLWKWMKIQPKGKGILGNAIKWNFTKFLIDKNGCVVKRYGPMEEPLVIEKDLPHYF
Outline: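 qHTS, GR-coupled: GPX4 200 nM + cpd 30 min RT → GSH 1 mM, NADPH 0.5 mM, GR 100 nM → CHP 0.5 mM start; fluor 340/450 at t0 and t15 min; no-enzyme wells as control.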

[3] = biological target: Luciferin 4-monooxygenase (Photinus pyralis) (UniProt P08659); experiment: Primary firefly luciferase (FLuc) qHTS assay for identification of artifact compounds. (AID 1845220); also: nearly all actives have a fitted effect of over 60% in size;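 as to activity change, negative = inhibition: series mostly up to about 54 µM; plate controls were DMSO vehicle for no effect and no enzyme for full effect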
Outline: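 qHTS, 15 min compound preincubation with substrate (10 uM luciferin, 10 uM ATP) at RT, then 10 nM FLuc; 5 min; luminescence; % inhibition vs no-enzyme/DMSO controls, 4-parameter Hill fit.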

[4] = Primary fluorescence-based thiol-reactive (MSTI) qHTS assay for identification of artifact compounds. (AID 1845221); also: nearly all actives have a fitted effect of over 65% in size; also: potency is read from the fitted curve at half-maximal effect;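 as to activity change, negative = thiol reactive: series mostly up to about 54 µM; thiol-reactive compounds lower the probe fluorescence signal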
Outline: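 One-hour, room-temperature, dark incubation of compound with 4 uM MSTI in PBS (pH 7.4, 2% DMSO) precedes a fluorescence read at 525 nm excitation, 598 nm emission; Hill-equation fitting yields concentration-response values.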

[5] = test system: Nanoluciferase (engineered Oplophorus gracilirostris luciferase); experiment: Primary Nanoluciferase (NLuc) qHTS assay for identification of artifact compounds. (AID 1845222); also: series mostly up to about 54 µM
Outline: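 Luminescence read-out of secreted NLuc in S16 cell conditioned medium (1:55); compounds tested with 15 min RT preincubation, then Nano-Glo substrate 1:100, 5 min. % inhibition vs no-enzyme and DMSO controls, 4-parameter Hill fit.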

[6] = Primary redox qHTS assay for identification of artifact compounds. (AID 1845223);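 also: 0% = DMSO and 100% = reference compound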
Outline: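 Redox-cycling detection via DTT (250 uM final) oxidation coupled to Amplex Red (25 uM)/HRP (250 mU/mL) in HBSS. 15 min preincubation plus 30 min after DTT, room temperature. Ex/Em 525/598 nm; 4-parameter Hill fit against DMSO and 10 uM DA3003.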

C[C@@H](O)[C@H](N)C(=O)N1CCC[C@H]1C(=O)N1CCC[C@H]1C(=O)N[C@H](C(N)=O)[C@@H](C)O (H-TPPT-NH2)
inactive: outcome [1] inactive [at 9.52 µM] | activity change, negative = inhibition [2] 2.51% [at 9.73 µM] | activity change, negative = inhibition [3] 3.24% [at 11.6 µM] | activity change, negative = thiol reactive [4] -5.11% [at 11.5 µM] | activity, negative = inhibition [5] 4.97% [at 11.6 µM] | redox activity (% of DA3003) [6] 17.6% [at 11.5 µM]

C=C1CC2C3(C)C(OC(C)=O)CC(=O)OC(C)(C)C3C(O)C(OC(C)=O)C2(C)C2C(=O)OC(C)C(=O)C12C (stereo not given)
inactive: Potency [1] | Potency [2] | Potency [3] | Potency [4] | Potency [5] | Potency [6]

CC1NC(=O)CNC(=O)C(C(C)C)NC(=O)C2CCCN2C(=O)C(C(C)C)NC(=O)C(Cc2c[nH]c3ccccc23)NC1=O (stereo not given) (cyclo(GAWVPV); configuration not given here)
inactive: Potency [1] | Potency [2] | Potency [3] | Potency [4] | Potency [5] | Potency [6]

Cc1cn2c(N)c(Cl)cc(C(=O)NCC3CCN(CC(C)C)CC3)c2n1
active: Potency [2] 22.7 µM
inactive: Potency [1] | Potency [3] | Potency [4] | Potency [5] | Potency [6]

CC(C)CNC(=O)/C=C/CCCCc1ccc2c(c1)OCO2
inactive: Potency [1] | Potency [2] | Potency [3] | Potency [4] | Potency [5] | Potency [6]

CC1(C)O[C@@]2(C)CC[C@@H]1C[C@@H]2OC1OC(CO)C(O)C(O)C1O (stereo not given in full)
inactive: Potency [1] | Potency [2] | Potency [3] | Potency [5] | Potency [6]
active: Potency [4] 7.36 µM

CC1=C2[C@@H]([C@H](C)CC[C@H]2/C=C(\C)C(=O)O)[C@H](O)C1
inactive: Potency [1] | Potency [2] | Potency [3] | Potency [4] | Potency [5] | Potency [6]

C=CC1(C)C=C2C(O)CC3C(C)(C(=O)O)CCCC3(C)C2CC1 (stereo not given)
inactive: Potency [1] | Potency [2] | Potency [3] | Potency [4] | Potency [5] | Potency [6]

CC(=O)[C@@H]1CC[C@]2(C(=O)O)CC[C@]3(C)C(CCC4[C@@]5(C)CC[C@H](O)C(C)(C)C5CC[C@]43C)C12 (stereo not given in full)
inactive: Potency [1] | Potency [2] | Potency [3] | Potency [4] | Potency [5] | Potency [6]

COc1ccccc1[C@@H]1C2=C(CC(C)(C)CC2=O)Nc2n[nH]c(C(F)(F)F)c21
inactive: Potency [1] | Potency [2] | Potency [3] | Potency [4] | Potency [5] | Potency [6]
